“And” between values parts separate entries of the source, which are not always exact repeats. Equal values may be shown once. About 1,200 (0.39%) of roughly 310,000 compounds were called active. Not all results are given here. Results with a measured potency or affinity are listed apart. Values without a mark were called inactive. No rule for the calls is given here.

Large T antigen (Simian virus 40), sequence (P03070 whole entry, looked up): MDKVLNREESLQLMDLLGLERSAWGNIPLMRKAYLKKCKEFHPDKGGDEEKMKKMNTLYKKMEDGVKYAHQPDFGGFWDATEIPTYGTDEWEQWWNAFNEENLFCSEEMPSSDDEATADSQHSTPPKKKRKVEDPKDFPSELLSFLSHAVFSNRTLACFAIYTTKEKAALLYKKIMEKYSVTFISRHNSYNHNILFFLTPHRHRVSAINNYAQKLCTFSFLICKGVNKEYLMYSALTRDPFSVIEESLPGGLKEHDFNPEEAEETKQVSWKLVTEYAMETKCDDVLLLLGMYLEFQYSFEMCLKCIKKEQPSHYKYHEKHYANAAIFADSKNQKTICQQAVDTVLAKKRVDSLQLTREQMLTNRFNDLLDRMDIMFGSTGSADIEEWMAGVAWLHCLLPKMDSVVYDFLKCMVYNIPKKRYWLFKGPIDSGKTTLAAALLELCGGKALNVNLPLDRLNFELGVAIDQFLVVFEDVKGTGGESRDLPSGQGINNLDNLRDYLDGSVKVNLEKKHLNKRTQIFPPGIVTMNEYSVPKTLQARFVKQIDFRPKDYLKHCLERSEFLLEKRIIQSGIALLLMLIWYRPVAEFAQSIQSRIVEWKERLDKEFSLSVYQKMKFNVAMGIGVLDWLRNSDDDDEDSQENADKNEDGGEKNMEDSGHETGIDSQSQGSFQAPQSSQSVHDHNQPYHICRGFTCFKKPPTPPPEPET

This assay concerns the target Large T antigen (Simian virus 40) (UniProt P03070). The assay is described as follows: SV40 large T antigen inhibitors, biochemical (AID 1903). Particulars: SV40 large T antigen ATPase/helicase inhibition assay; at 20 µM; active compounds read high.
What is called inhibition is the relative decrease from the control value, in per cent. Turning to `Cn1c(=O)n(CC(N)=O)c(=O)c2c1nc1n2CCCN1Cc1ccccc1`, the inhibition was 5.61%. As to `CC(C)(C)C(=O)NC(=S)Nc1ccccc1F`, the inhibition was 0.75%. In the case of `CC1=NN(c2ccccc2)C(=O)/C1=C\C=C\c1ccccc1`, the inhibition was 19.4%. In the case of `O=C(/C=C/c1ccco1)Nc1cc(Cl)ccc1C(=O)O`, the inhibition was 21.9%. As for `CC1=NN(c2ccc(Cl)c(C(=O)O)c2)C(=O)C1`, the inhibition was 27.9%. The result for `CCOC(=O)c1ccc(N2N=C(C)/C(=C/C=C/c3ccco3)C2=O)cc1` reads 21%; that for `CC1=NN(c2ccccc2)C(=O)/C1=C/C=C/c1ccccc1`, 9.74%. As for `CC1=NN(c2ccc(C(=O)OC(C)C)cc2)C(=O)/C1=C\C=C\c1ccco1`, the figure is 12.7%.

As to `COC(=O)c1cc(NC(=O)Cn2c(=O)cnc3ccccc32)cc(C(=O)OC)c1`, the inhibition is 24%. On to `CCCCc1c(O)nc(SCC(=O)NC(C)(C)C)n(-c2ccccc2C)c1=O`, for which the inhibition was 0.223%. In the case of `Cc1ccc(NC(=O)c2oc3ccccc3c2NC(=O)C2CC2)cc1`, the inhibition was 12.7%.

On to `Cc1cc(NC(=O)/C=C\C(=O)O)c([N+](=O)[O-])cc1C`, for which the inhibition is 9.88%. As for `CCCn1c(N)c(C(=O)CSc2n[nH]c(-c3ccc(C)cc3)n2)c(=O)[nH]c1=O`, the figure is 8.37%; as for `CC(C)C[C@H]1CN=C(Nc2ccccc2)N1CCCC1CCCC1`, 16.4%; as for `Oc1ccc(/C=N\Nc2nncc(-c3ccccc3)n2)cc1`, 28.1%.

`O=c1[nH]c(=O)c2nnc(N/N=C/c3ccccc3F)nc2[nH]1`: the inhibition was 11.5%.

With `CC(C)C(NS(=O)(=O)c1cccc2nsnc12)C(=O)Nc1nc2ccc(Cl)cc2s1` (stereo unspecified), the inhibition is 1.74%. On to `COc1ccc(S(=O)(=O)Nc2c(C(=O)O)[nH]c3ccccc23)cc1`, for which the inhibition is 11.7%. Turning to `COc1ccc(N2C(=O)NC(=O)C2=O)cc1`, the inhibition was 1.84%. `Nc1nc(Nc2ccccc2Cl)cc(=O)[nH]1`: the inhibition is 10.8%. With `COCn1c(-c2ccc(OC)c(OC)c2)nc2ccccc21`, the inhibition is 3.62%.

Take `O=C1CS/C(=N\N=C\c2ccco2)N1c1ccccc1`: the inhibition is 31.1%. For `COc1ccc2cc(S(=O)(=O)n3cnc(C)c3)ccc2c1`, the inhibition was 3.48%. On to `CCN(CC)c1ccc(/C=N/NC(=O)CN2CCCc3ccccc32)cc1`, for which the inhibition was 13.9%.

On to `CNC(=S)N1CCN(c2cccc(OC)c2)CC1`, for which the inhibition was -1.1%. As to `COc1ccc(N2CC(NC(=O)N3CCN(c4ccccc4)CC3)CC2=O)cc1` (stereo unspecified), the inhibition is 21.7%. Take `CCN1CCN(C(=O)NC2CC(=O)N(c3ccc(OC)cc3)C2)CC1` (stereo unspecified): the inhibition was 24.6%. The result for `COc1ccc(N2CCN(C(=S)Nc3ccccc3)CC2)cc1` reads 17.3%; that for `CCC(Sc1nc(N)c(NC(=O)c2ccc(OC)cc2)c(=O)[nH]1)C(=O)O` (stereo unspecified), 7.11%; that for `Cc1cc(NC(=O)CSc2nc(N)c(NC(=O)c3ccc(F)c(F)c3)c(=O)[nH]2)no1`, 5.69%. As to `N#CC(C#N)=C1c2cc(S(N)(=O)=O)ccc2-c2ccc(S(N)(=O)=O)cc21`, the inhibition was 3.73%.

Turning to `N=C1/C(=C\c2ccc(OCc3ccccc3)cc2)C(=O)N=C2SC(N3CCCC3)=NN12`, the inhibition was 10.7%. In the case of `O=c1[nH]c(CSc2nnc(-c3ccccc3)n2-c2ccccc2)nc2ccccc12`, the inhibition is 3.3%. As for `COc1cccc(C(=O)NCC(=O)N2CCC3(CC2)NCCc2[nH]cnc23)c1OC`, the figure is 28.6%; as for `O=C(CSc1nc(-c2ccco2)cc(C(F)(F)F)n1)Nc1ccccc1C(F)(F)F`, 13.3%. For the molecule `O=C(O)C1CC(=O)N(c2ccc(OCc3c(F)cccc3Cl)cc2)C1` (stereo unspecified), the inhibition was 1.79%. Take `COc1ccc(-c2oc3ncnc(N)c3c2-c2ccccc2)cc1`: the inhibition is 5.94%. Consider `Cc1ccc(-c2oc3ncnc(N)c3c2-c2ccc(C)cc2)cc1`, for which the inhibition was 5.86%.

For `Cc1cc(NC(=O)CSc2nc3ccccc3n2CC(=O)N2CCC(C)CC2)no1`, the inhibition is -5.11%.

As to `NC1=NC(=O)C2(COC(c3ccncc3)OC2)S1` (stereo unspecified), the inhibition is 3.62%.

`CC(C)CSc1nc2ccccc2n1CC(=O)O`: the inhibition was 9.25%. `CC(=O)N1C(=O)N(C(C)=O)C2C1N(C(C)=O)C(=O)N2C(C)=O` (stereo unspecified): the inhibition was 5.35%.

With `O=C1CCCN=C(Nc2ccc(F)c(Cl)c2)S1`, the inhibition was 9.56%. As to `CN1C(=O)/C(=C\C=C2/CCCN2C)N(C)C1=S`, the inhibition is 17.1%. Regarding `CN1CCN(/C=C2\SC(=S)NC2=O)CC1`, the inhibition is 5.4%. Regarding `COc1ccc(-c2cc(C(=O)Nc3cccc(Cl)c3)no2)cc1`, the inhibition was 7.5%. On to `O=C(COc1ccc(F)cc1)Nc1cc(S(=O)(=O)N2CCCCC2)ccc1N1CCCCC1`, for which the inhibition is 16%. As for `N#CC1=C2SCN(Cc3ccco3)CN2C(=O)CC1c1cccc2ccccc12` (stereo unspecified), the figure is 24.4%; as for `CCc1ccccc1N1CSC2=C(C#N)C(c3ccccc3F)CC(=O)N2C1` (stereo unspecified), 54.3% and 27%.

With `N#CC1=C2SCN(Cc3ccco3)CN2C(=O)CC1c1ccccc1F` (stereo unspecified), the inhibition is 21.6%. Regarding `N#CC1=C2SCN(c3ccc(F)cc3)CN2C(=O)CC1c1cccc(F)c1` (stereo unspecified), the inhibition was 35.6%. In the case of `N#CC1=C2SCN(c3ccccc3)CN2C(=O)CC1c1c(Cl)cccc1Cl` (stereo unspecified), the inhibition is 33.9%. The result for `N#CC1=C2SCN(Cc3ccccc3)CN2C(=O)CC1c1ccccc1F` (stereo unspecified) reads 35.3%; that for `COc1ccccc1Nc1nc(NCCO)nc(N)c1[N+](=O)[O-]`, 7.82%.

Regarding `COc1ccc(-c2cc(-c3n[nH]c(=S)n3-c3ccccc3OC)[nH]n2)cc1`, the inhibition is 32.3%. As for `O=c1cc(-c2ccccc2)nc(N2CCN(Cc3ccc4c(c3)OCO4)CC2)[nH]1`, the inhibition is 9.11%.

As for `O=C(N/N=C/c1cccnc1)c1cccc(N2CCCC2=O)c1`, the inhibition was 0.45%. Take `Cn1cccc1Cc1nnc(SCC(=O)NCCc2ccccc2)n1C`: the inhibition was -0.6%. With `COc1ccc(NC2CCCN(C(=O)c3ccc4nc(C)c(C)nc4c3)C2)cc1OC` (stereo unspecified), the inhibition was 26.4%. Turning to `Cc1noc(C)c1C(=O)N1CCCC(Nc2ccc(C(C)C)cc2)C1` (stereo unspecified), the inhibition was -5.88%. Consider `CC(C)c1ccc(NC2CCCN(C(=O)c3ccco3)C2)cc1` (stereo unspecified), for which the inhibition was 19.6%. Consider `COc1ccc(C(=O)N2CCCC(Nc3ccc(F)cc3)C2)c(OC)c1` (stereo unspecified), for which the inhibition is 12%.

Take `COc1ccc(OC)c(C(=O)N2CCCC(Nc3ccc(F)cc3)C2)c1` (stereo unspecified): the inhibition is 23%. Consider `COc1ccc(NC2CCCN(C(=O)c3ccc4nccnc4c3)C2)cc1OC` (stereo unspecified), for which the inhibition is 32.5%. Take `COC(=O)c1cccc(C(=O)N2CCCC(Nc3ccc4c(c3)OCCO4)C2)c1` (stereo unspecified): the inhibition is 29.8%.

Take `Cc1ccc(NC2CCCN(C(=O)c3c(C)noc3C)C2)cc1C` (stereo unspecified): the inhibition is 21.2%. On to `COc1ccc(-n2cnc3cc(C(=O)NCC4CCCO4)ccc32)cc1` (stereo unspecified), for which the inhibition was 3.91%. For `CN(C)CCCN(C(=O)c1ccco1)c1nc2ccc(F)cc2s1`, the inhibition was 7.29%.

In the case of `C(=N\N1CCN(c2ccccc2)CC1)/c1ccccc1`, the inhibition was 8.2%.

With `COC(=O)[C@@H]1C[C@H]2CC[C@H](O)C[C@H]2N1Cc1ccc(Cl)cc1`, the inhibition was 8.58%. As to `N#Cc1c(/N=C/c2ccc(-c3ccccc3C(=O)O)o2)sc2c1CCCC2`, the inhibition was 13.3%. The result for `CCOC(=O)C1CCN(C(=O)CCNC(=O)c2cc(OC)c(OC)c(OC)c2)CC1` reads 4.64%. Regarding `CCOC(=O)CSc1nnc(NC(=O)c2ccco2)s1`, the inhibition was -8%. Regarding `Cc1ccc(N(CC(=O)NCC2CCCO2)C(=O)Cn2nnc(-c3cccs3)n2)cc1` (stereo unspecified), the inhibition is 24.6%. As to `Cc1ncc(CN2CCC(CO)(Cc3ccccc3)CC2)s1`, the inhibition is 2.75%. In the case of `COc1ccc(NC2CCCN(C(=O)c3ccc(C(C)=O)cc3)C2)cc1` (stereo unspecified), the inhibition is 46.3%. For `COc1ccc(NC2CCCN(C(=O)c3ccncc3)C2)cc1` (stereo unspecified), the inhibition is 51.8%.

Take `O=C(Nc1cccnc1)/C(N=Nc1c(Cl)cccc1Cl)=C(\O)c1ccccc1`: the inhibition is 0.28%. On to `C/C(=N\NC(=O)CC#N)c1cc2ccc(O)cc2oc1=O`, for which the inhibition was 21.8%. Take `C/C(=N/NC(=O)c1ccncc1)c1cc2ccc(O)cc2oc1=O`: the inhibition is 12.9%. As to `CCc1noc(C)c1C(=O)N1CCN(S(=O)(=O)c2c(C)c(C)cc(C)c2C)CC1`, the inhibition is 5.1%. As to `O=C(O)c1ccccc1C(=O)c1cccc2ccccc12`, the inhibition was 8.24%.

Consider `O=C(O)CCC(=O)c1cccc2ccccc12`, for which the inhibition was 6.26%. Consider `CS(=O)(=O)N1CCCC(C(=O)N2CCN(c3cccc(Cl)c3)CC2)C1` (stereo unspecified), for which the inhibition is 9.69%. Regarding `COc1ccccc1NC(=S)N(CCCN1CCOCC1)Cc1ccccn1`, the inhibition was 12.9%. Turning to `Cc1nc2ccc(S(=O)(=O)N3CCCCC3)cc2s1`, the inhibition is 2.61%. Regarding `CSc1nc2ccc(S(=O)(=O)N3CCCCC3)cc2s1`, the inhibition was 4.61%. The result for `COc1ccc(NC(=O)CC2C(=O)N(c3ccc(F)cc3)C(=S)N2NC(=O)c2ccc(Cl)cc2)cc1` (stereo unspecified) reads 8.76%. On to `O=C(Nc1ccc(Br)cc1)c1cccc(N2C(=O)CCC2=O)c1`, for which the inhibition is 7.57%.

Regarding `O=C(Nc1ccc(F)cc1)c1ccc2nc[nH]c2c1`, the inhibition is 7.49%. As for `COc1cc(C(=O)Nc2ccncc2)cc(OC)c1OC`, the inhibition is 5.76%. Turning to `COc1cc(C(=O)Nc2ccc(Nc3ccccc3)cc2)cc(OC)c1OC`, the inhibition is 12.4%. For `O=C(Nc1ccccc1)c1cccc(N2C(=O)CCC2=O)c1`, the inhibition was 5.21%. On to `CCCOc1ccc(C(=O)Nc2ccc(N(C)C)cc2)cc1`, for which the inhibition is 32%. In the case of `CN(C)c1ccc(NC(=O)c2ccc3nsnc3c2)cc1`, the inhibition is 18.4%. As for `CC(C)Oc1ccc(NC(=O)c2ccncc2)cc1`, the inhibition was 3.7%.
